Assay in all cases: log2 fold change, soluble protein after heating vs DMSO (PISA); higher = thermal stabilisation; K562 cells, 10 uM, 30 min; active = over 0.2 and 3.5 SD of the protein, either way, in both replicates (recomputed)
Compound in experiment [1]: COC1=CC=C(C=C1)CN2C=CC3=C2C=C(C=C3)C(=O)NO
In a few lines:
(§1)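 Values are thermal stability changes relative to control samples and are taken from duplicates. They are stated as log2 fold changes. Before quantification by TMTpro 16plex LC-MS/MS with equalised channel sums, K562 cells at 2×10^6 cells/mL were treated with 10 μM compound for 30 min, heated in aliquots for 3 min across 48°C-58°C, pooled, extracted in PBS with 0.5% NP-40 at 4°C, and centrifuged at 21,000xg for 90 min to give the soluble supernatant.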

Compound in a further experiment: CON(C)C(=O)N1N=C(c2cc(F)ccc2F)S[C@@]1(CCCN)c1ccccc1 [filanesib]
In a few lines:
as §1

Compound in another experiment: CO[C@H]1C[C@@H]2CC[C@@H](C)[C@@](O)(O2)C(=O)C(=O)N2CCCC[C@H]2C(=O)O[C@H]([C@H](C)C[C@@H]2CC[C@H](n3cnnn3)[C@H](OC)C2)CC(=O)[C@H](C)/C=C(\C)[C@@H](O)[C@@H](OC)C(=O)[C@H](C)C[C@H](C)/C=C/C=C/C=C/1C [zotarolimus]
In a few lines:
as §1

Compound in another experiment: COc1cc(C(=O)O)ccc1NC(=O)[C@@H]1N[C@@H](CC(C)(C)C)[C@](C#N)(c2ccc(Cl)cc2F)[C@H]1c1cccc(Cl)c1F [idasanutlin]
The procedure, abridged:
as §1

Compound in a further experiment: COc1cc(Nc2ncc3c(n2)-c2ccc(Cl)cc2C(c2c(F)cccc2OC)=NC3)ccc1C(=O)O [alisertib]
In a few lines:
as §1

Compound in experiment [2]: COc1cc2nc(-c3cc(F)ccc3O)nc(N[C@@H]3CNC[C@H]3C(C)(C)O)c2cc1OC
In a few lines: as §1

Compound in the next experiment: COc1cc2ncnc(Nc3ccc(F)c(Cl)c3)c2cc1OCCCN1CCOCC1 [gefitinib]
In a few lines:
as §1

Compound in experiment [3]: COc1cccc2cc(-c3nc([C@H]4CC[C@H](C(=O)O)CC4)n4ncnc(N)c34)[nH]c12
The procedure, abridged: as §1

Compound in another experiment: CS(=O)(=O)CCNCc1ccc(-c2ccc3ncnc(Nc4ccc(OCc5cccc(F)c5)c(Cl)c4)c3c2)o1 [lapatinib]
The procedure, abridged:
as §1

Compound in another experiment: CS(=O)(=O)N1CCN(Cc2cc3nc(-c4cccc5[nH]ncc45)nc(N4CCOCC4)c3s2)CC1 [pictilisib]
The procedure, abridged:
as §1

Of roughly 7,900 targets only a part is listed; those with a hit were picked by preference. About 0.6% of all pairs of compound and target were hits. Unmarked numbers belong to inactive results.

Chain of UniProt Q9NUQ2 (Q9NUQ2 whole entry, looked up): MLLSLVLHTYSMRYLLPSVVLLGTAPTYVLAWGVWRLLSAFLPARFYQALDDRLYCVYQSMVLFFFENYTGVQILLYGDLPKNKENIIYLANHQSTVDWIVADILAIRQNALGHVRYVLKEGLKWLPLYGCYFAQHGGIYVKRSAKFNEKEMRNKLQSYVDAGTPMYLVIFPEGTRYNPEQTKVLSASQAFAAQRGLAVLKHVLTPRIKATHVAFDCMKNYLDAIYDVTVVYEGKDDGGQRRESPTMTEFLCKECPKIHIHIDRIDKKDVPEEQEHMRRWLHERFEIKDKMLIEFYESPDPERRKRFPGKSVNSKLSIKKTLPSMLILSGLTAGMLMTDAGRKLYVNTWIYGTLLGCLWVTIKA
Chain of UniProt O95573 (O95573 whole entry, looked up): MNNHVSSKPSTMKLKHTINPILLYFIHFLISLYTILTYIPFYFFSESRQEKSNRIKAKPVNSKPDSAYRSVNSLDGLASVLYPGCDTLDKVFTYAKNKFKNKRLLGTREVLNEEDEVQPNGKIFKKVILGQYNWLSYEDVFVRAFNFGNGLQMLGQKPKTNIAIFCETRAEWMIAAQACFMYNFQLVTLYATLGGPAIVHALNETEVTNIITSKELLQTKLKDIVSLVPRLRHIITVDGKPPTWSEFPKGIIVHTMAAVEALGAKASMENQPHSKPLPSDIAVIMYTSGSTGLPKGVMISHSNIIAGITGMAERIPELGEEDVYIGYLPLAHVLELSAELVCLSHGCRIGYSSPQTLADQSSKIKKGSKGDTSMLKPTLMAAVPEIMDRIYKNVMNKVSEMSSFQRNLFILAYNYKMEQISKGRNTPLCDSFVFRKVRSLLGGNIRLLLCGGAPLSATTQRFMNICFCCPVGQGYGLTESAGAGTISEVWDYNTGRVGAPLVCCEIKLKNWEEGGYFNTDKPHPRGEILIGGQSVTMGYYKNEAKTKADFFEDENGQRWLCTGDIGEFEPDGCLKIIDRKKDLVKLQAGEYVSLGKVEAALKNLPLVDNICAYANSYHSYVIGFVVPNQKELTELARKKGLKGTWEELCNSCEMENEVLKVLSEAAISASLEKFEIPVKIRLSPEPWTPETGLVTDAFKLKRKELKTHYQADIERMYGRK
Chain of UniProt Q2TAA5 (Q2TAA5 whole entry, looked up): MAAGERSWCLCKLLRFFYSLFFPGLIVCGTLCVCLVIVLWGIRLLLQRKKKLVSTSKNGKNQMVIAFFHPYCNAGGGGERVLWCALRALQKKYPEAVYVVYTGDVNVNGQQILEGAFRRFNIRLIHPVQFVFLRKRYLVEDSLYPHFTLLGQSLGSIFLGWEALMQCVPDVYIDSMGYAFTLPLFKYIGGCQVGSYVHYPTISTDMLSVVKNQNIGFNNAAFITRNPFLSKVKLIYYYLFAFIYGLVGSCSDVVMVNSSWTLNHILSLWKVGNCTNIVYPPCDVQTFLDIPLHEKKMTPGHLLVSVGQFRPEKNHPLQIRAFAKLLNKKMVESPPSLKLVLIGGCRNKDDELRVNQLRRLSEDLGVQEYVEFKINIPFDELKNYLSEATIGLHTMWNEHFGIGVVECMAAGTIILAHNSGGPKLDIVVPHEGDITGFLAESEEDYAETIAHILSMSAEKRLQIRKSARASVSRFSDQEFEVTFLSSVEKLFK
Chain of UniProt Q9Y6H3 (Q9Y6H3 whole entry, looked up): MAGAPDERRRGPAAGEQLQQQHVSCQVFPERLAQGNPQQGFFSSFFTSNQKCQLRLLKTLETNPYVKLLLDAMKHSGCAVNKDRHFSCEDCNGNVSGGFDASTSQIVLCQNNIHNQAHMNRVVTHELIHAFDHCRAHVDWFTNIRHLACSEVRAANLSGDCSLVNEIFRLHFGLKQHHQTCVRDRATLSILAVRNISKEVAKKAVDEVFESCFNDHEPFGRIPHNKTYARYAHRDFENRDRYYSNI
Chain of UniProt Q13795 (Q13795 whole entry, looked up): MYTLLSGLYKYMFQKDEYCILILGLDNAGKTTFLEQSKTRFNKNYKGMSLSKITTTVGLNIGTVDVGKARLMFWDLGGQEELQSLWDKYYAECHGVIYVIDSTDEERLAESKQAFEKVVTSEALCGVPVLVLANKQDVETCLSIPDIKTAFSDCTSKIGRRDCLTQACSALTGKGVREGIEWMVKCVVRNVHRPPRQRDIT
Chain of UniProt O00468 (O00468 whole entry, looked up): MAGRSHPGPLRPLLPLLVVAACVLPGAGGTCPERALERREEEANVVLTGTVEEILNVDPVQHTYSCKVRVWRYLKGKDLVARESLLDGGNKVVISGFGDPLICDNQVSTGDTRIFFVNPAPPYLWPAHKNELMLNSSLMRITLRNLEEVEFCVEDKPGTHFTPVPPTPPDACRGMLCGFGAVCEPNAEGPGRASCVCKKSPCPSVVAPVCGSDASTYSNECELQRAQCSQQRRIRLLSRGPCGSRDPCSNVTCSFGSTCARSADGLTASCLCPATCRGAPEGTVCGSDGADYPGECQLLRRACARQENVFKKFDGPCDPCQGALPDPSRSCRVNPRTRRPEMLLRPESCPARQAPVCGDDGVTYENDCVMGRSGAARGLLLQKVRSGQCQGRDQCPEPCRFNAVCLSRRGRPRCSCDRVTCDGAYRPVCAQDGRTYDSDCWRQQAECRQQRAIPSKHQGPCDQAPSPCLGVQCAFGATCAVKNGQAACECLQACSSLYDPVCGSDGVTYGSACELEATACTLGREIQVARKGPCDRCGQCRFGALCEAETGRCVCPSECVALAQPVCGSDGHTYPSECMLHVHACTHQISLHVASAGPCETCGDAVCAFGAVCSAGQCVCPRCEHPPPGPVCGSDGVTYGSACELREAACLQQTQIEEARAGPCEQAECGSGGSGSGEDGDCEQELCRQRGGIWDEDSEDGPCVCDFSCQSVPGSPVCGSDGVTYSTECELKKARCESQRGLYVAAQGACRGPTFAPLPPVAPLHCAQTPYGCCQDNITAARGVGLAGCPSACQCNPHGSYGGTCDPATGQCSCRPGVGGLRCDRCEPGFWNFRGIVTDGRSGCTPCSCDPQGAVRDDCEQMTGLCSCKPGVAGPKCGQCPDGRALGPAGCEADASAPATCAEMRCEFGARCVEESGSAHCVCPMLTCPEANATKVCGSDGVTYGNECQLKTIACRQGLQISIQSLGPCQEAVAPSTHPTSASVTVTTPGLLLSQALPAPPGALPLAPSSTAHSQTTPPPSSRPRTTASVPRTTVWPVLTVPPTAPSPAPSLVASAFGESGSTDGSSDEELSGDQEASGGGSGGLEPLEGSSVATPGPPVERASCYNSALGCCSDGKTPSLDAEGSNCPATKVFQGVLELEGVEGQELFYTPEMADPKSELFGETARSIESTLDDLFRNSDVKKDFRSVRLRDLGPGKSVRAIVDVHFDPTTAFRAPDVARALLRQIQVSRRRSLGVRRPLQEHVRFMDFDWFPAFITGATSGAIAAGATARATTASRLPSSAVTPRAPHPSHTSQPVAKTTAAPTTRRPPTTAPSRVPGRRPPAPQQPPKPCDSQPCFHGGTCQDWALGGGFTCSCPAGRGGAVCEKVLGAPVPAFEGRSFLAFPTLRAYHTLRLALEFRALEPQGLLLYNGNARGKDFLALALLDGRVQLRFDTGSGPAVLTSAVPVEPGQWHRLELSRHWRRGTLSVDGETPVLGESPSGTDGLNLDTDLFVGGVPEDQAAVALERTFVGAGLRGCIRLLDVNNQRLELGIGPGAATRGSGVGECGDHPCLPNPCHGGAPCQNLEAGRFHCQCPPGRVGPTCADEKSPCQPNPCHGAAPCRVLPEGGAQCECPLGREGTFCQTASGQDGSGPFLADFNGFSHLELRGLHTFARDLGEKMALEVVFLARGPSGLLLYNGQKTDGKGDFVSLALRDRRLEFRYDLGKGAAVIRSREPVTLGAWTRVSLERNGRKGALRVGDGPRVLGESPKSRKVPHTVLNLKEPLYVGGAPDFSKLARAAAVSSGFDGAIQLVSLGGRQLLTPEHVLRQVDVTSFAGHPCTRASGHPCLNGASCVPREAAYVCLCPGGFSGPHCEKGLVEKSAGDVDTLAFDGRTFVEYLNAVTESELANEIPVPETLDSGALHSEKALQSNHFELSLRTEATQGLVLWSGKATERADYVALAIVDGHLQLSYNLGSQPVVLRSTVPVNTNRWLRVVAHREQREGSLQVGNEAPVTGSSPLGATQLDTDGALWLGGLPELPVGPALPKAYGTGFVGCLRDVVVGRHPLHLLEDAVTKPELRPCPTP

For the target ARFRP1 (UniProt Q13795), the log2 fold change was 0.127 in experiment [1]; -0.261 (active) in the experiment with filanesib; 0.02 with zotarolimus; -0.168 with idasanutlin; 0.111 with alisertib; 0.039 in [2]. In addition, the log2 fold change with gefitinib is -0.016; in experiment [3], -0.024; in the experiment with lapatinib, 0.071; with pictilisib, 0.168.
For the target ATP23 (UniProt Q9Y6H3), the log2 fold change is 0.003 in experiment [1]; -0.082 with filanesib; 0.005 with zotarolimus; 0.032 with idasanutlin; -0.033 with alisertib; -0.096 in [2]. For the same target, the log2 fold change in the experiment with gefitinib was -0.062; in [3] it was 0.067; with lapatinib, 0.007; with pictilisib it was 0.018.
As to AGRN (UniProt O00468), the log2 fold change in experiment [1] was -0.068; with filanesib it was 0.014; in the experiment with zotarolimus, -0.001; with idasanutlin, -0.005; in the experiment with alisertib, -0.043; in experiment [2], -0.071. Moreover, the log2 fold change in the experiment with gefitinib was 0.118; in [3] it was 0.037; with lapatinib, 0.018; in the experiment with pictilisib, 0.055.
With ACSL3 (UniProt O95573), the log2 fold change in experiment [1] was 0.126; with filanesib, -0.045; with zotarolimus, 0.019; with idasanutlin, -0.127; in the experiment with alisertib, 0.026; in experiment [2], 0.046. Moreover, the log2 fold change was 0.021 with gefitinib, 0.037 in experiment [3], 0 with lapatinib and 0.022 with pictilisib.
As to ALG11 (UniProt Q2TAA5), the log2 fold change in experiment [1] is -0.018; with filanesib, -0.038; with zotarolimus, 0.036; with idasanutlin it was -0.051; with alisertib it was -0.075; in experiment [2], -0.003. The log2 fold change with gefitinib was 0.206; in experiment [3], 0.026; with lapatinib, 0.005; in the experiment with pictilisib, 0.032.
AGPAT5 (UniProt Q9NUQ2): the log2 fold change in [1] was -0.043; with filanesib, -0.153; with zotarolimus, 0; in the experiment with idasanutlin, -0.044; with alisertib, 0.113; in experiment [2], -0.111. Further, the log2 fold change in the experiment with gefitinib was 0.018; in experiment [3], 0.071; in the experiment with lapatinib it was 0.119; with pictilisib, 0.062.

The values are drawn from the supplement of paper PMC10849652.
